Consider 15 compounds from ChEMBL document CHEMBL1961873, “Compounds: GSK PKIS; Assays: Nanosyn kinase panel” (2012).

Molecules are shown by their SMILES. Values joined by “and” are separate entries in the source; they are usually repeats but may differ in a detail not shown here. Equal entries are not always repeated.

Experiment [1] has as its target Casein kinase I isoform gamma-2 (Homo sapiens) (UniProt P78368). As to conditions: at 1 µM.
In experiment [2] the target is Casein kinase I isoform gamma-3 (Homo sapiens) (UniProt Q9Y6M4). Particulars: at 0.1 µM.
Sequence of Casein kinase I isoform gamma-3 (Homo sapiens) (Q9Y6M4 whole entry, looked up, canonical isoform): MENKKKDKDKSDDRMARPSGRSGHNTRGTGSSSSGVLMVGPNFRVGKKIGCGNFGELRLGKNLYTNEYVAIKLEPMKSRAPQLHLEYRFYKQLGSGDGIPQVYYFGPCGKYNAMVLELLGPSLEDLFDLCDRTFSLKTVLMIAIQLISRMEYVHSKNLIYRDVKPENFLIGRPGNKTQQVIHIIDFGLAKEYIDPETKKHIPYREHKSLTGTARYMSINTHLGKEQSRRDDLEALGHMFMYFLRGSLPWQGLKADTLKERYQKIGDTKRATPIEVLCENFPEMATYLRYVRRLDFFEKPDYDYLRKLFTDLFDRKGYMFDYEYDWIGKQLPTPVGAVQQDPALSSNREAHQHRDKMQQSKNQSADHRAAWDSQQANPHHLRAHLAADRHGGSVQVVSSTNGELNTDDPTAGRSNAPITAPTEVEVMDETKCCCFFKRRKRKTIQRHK
The target is the same in experiment [3]. Particulars: at 1 µM.
For experiment [4], the target named is Cyclin-dependent kinase 1 (Homo sapiens) (UniProt P06493). As to conditions: at 0.1 µM.
Sequence of Cyclin-dependent kinase 1 (Homo sapiens) (P06493 whole entry, looked up): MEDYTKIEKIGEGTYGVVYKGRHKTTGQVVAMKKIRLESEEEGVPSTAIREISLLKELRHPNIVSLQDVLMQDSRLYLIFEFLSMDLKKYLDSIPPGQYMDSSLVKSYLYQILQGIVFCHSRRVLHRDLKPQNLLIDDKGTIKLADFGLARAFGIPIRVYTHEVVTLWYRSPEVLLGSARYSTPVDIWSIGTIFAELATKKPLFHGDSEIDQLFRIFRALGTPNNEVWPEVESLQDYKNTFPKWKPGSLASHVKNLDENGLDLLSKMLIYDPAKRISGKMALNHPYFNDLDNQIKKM
Experiment [5] has the same target. Particulars: at 1 µM.
Experiment [6] deals with Cyclin-dependent kinase 2 (Homo sapiens) (UniProt P24941). As to conditions: at 0.1 µM.
Experiment [7] shares this target. Particulars: at 1 µM.
Experiment [8] has the same target. Particulars: at 0.1 µM. The source holds these as a separate data set.
For experiment [9] the target is unchanged. Particulars: at 1 µM. This is another data set of the same source.
Experiment [10] concerns the target CDK3/Cyclin E (Homo sapiens) (UniProt P24864+Q00526). As to conditions: at 0.1 µM.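 Note: reported percentages are mean inhibition values.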

Sequence of CDK3/Cyclin E (Homo sapiens) (P24864 whole entry, looked up): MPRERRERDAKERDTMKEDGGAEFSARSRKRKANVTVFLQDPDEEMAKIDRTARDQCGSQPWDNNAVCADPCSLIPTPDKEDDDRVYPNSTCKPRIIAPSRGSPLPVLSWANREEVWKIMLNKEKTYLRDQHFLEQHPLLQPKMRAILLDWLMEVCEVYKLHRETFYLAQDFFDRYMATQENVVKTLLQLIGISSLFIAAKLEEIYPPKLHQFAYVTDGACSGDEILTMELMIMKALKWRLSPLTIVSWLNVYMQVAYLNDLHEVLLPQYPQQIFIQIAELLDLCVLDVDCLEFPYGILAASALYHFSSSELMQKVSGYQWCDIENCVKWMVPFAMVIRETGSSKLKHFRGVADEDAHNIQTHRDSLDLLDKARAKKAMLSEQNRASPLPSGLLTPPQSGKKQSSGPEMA
Sequence of CDK3/Cyclin E (Homo sapiens) (Q00526 whole entry, looked up): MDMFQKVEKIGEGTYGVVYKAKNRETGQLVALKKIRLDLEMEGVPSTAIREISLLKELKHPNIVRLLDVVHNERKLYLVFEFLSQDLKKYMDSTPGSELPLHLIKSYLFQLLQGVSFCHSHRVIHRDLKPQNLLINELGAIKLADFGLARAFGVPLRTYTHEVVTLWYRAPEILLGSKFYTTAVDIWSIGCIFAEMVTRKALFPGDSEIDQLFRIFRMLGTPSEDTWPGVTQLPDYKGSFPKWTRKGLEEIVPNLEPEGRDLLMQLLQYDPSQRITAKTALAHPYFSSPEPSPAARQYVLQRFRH
Sequence of Casein kinase I isoform gamma-2 (Homo sapiens) (P78368 whole entry, looked up, canonical isoform): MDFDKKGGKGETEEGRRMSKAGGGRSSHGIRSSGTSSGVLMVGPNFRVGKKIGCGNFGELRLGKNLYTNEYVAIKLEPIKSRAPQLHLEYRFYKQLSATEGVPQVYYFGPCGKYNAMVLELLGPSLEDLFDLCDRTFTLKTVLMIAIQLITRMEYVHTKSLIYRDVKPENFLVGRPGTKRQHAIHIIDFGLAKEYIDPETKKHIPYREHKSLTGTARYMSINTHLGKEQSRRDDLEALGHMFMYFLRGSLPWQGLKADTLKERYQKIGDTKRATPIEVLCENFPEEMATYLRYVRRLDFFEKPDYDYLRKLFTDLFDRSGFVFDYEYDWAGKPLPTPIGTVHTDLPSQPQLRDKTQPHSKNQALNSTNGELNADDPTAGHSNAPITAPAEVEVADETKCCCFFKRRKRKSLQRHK

Consider `COc1ccc(Nc2ncc(-c3ccccc3)o2)cc1OC`, for which the inhibition was 4.12% in experiment [1]; -0.65% in experiment [2]; 3.3% in experiment [3]; 8.02% in experiment [4]; 29.9% in experiment [5]; 8.91% in [6]. For the same compound, the inhibition in experiment [7] came out at 31.6%; in experiment [8], 7.2%; in [9], 27.6%; in [10] it was 6.29%.

For `CS(=O)(=O)Nc1ccc(-c2ccc3c(NC(=O)C4CC4)n[nH]c3c2)cc1`, the inhibition in [1] is 4.11%; in experiment [2] it was 4.47%; in experiment [3], 2.66%; in experiment [4], 0.29%; in [5] it was 3.65%; in [6], 2.2%. The inhibition worked out at 6.28% in experiment [7], 2.71% in experiment [8], 5.01% in [9] and 0.71% in experiment [10].

On to `CN1CCC(n2cnc(-c3ccc(F)cc3)c2-c2ccnc(NCCO)n2)CC1`, for which the inhibition turned out to be 5.84% in [1]; 4.27% in [2]; 10.2% in experiment [3]; 0.37% in experiment [4]; 1.31% in experiment [5]; 1.69% in experiment [6]. Moreover, the inhibition in experiment [7] is -0.92%; in experiment [8], 4.05%; in [9], 4.55%; in experiment [10] it was 1.13%.

Take `CN(C)CCNC(=O)Nc1ccc(N(C)c2ccnc(Nc3ccc(CS(C)(=O)=O)cc3)n2)cc1`: the inhibition in experiment [1] was 4.71%; in experiment [2], 2.93%; in experiment [3] it was 4.26%; in experiment [4], 0.42%; in experiment [5], 2.58%; in experiment [6], 1.03%. For the same compound, the inhibition came out at 0.46% in experiment [7], 3.93% in experiment [8], 5.24% in experiment [9] and 1.45% in experiment [10].

As to `Nc1nccc(-c2c(-c3ccc(F)cc3)ncn2C2CCNCC2)n1`, the inhibition was 1.81% and 6.64% in experiment [1]; -1.77% and 1.52% in experiment [2]; 15.6% and 20.3% in experiment [3]; 0.24% and 0.46% in [4]; 2.44% and 1.3% in [5]; 4.08% and 1.21% in [6]. The inhibition was -7.29% and 6.19% in [7]; -1.76% and 0.82% in [8]; -0.76% and 1.53% in experiment [9]; -0.31% and 0.39% in [10].

As for `COc1cc(N2CCN(C(C)C)CC2)ccc1Nc1nc(Nc2cccc(F)c2C(=O)O)c2cc[nH]c2n1`, the inhibition in experiment [1] was 4.83%; in [2], 1.83%; in [3] it was 4.22%; in [4], 1.3%; in [5], 1.51%; in [6], 1.99%. Besides, the inhibition in [7] amounted to 5.79%; in [8], 4.11%; in experiment [9], 4.66%; in [10], 4.48%.

Turning to `Cc1nnc(-c2cccc(-c3ccc(C(=O)NCC4CC4)cc3)c2)o1`, the inhibition in experiment [1] was 4.15%; in experiment [2], 3.29%; in experiment [3], 3.17%; in [4], -0.13%; in experiment [5], 2.72%; in experiment [6], 2.01%. Moreover, the inhibition in [7] was determined as 13.5%; in [8], 4.78%; in experiment [9], 4.88%; in experiment [10], 3.15%.

With `COc1ccc2ncn(-c3cc(O[C@H](C)c4ccccc4C(F)(F)F)c(C(N)=O)s3)c2c1`, the inhibition in [1] was -0.54%; in experiment [2] it was -1.87%; in experiment [3], 0.68%; in experiment [4], 0.65%; in [5] it was 3.45%; in experiment [6], 1.04%. In addition, the inhibition in experiment [7] was 0.96%; in experiment [8], -0.81%; in experiment [9], 1.48%; in [10] it was 1.1%.

As to `O=C(O[C@H]1CN[C@H](C#Cc2cc3ncnc(Nc4ccc5c(cnn5Cc5ccccc5)c4)c3s2)C1)N1CCOCC1`, the inhibition in experiment [1] was 0.77%; in experiment [2] it was -1.09%; in experiment [3] it was 1.79%; in experiment [4] it was 2.44%; in experiment [5], 4.08%; in [6] it was 0.92%. Also, the inhibition is -1.09% in experiment [7], 3.48% in [8], 2.34% in experiment [9] and -0.1% in experiment [10].

As for `COc1cc(N2CCN(C(C)C)CC2)ccc1Nc1nc(Nc2cccc3ncccc23)c2cc[nH]c2n1`, the inhibition in experiment [1] was -1.47%; in experiment [2], -2.11%; in experiment [3], 0.2%; in experiment [4] it was 1.38%; in [5], 4.94%; in experiment [6] it was 1.96%. Also, the inhibition turned out to be 3.44% in experiment [7], 2.69% in experiment [8], 4.49% in [9] and 1.33% in experiment [10].

With `NS(=O)(=O)c1ccc(N/N=C2\C(=O)Nc3ccc(C(=O)NCc4ccncc4)cc32)cc1`, the inhibition in experiment [1] came to 4.22%; in experiment [2] it was 1.86%; in [3], 5.91%; in [4], 31.4%; in experiment [5], 71.3%; in [6], 84.9%. The inhibition in [7] was 110%; in experiment [8], 78%; in [9] it was 86.2%; in experiment [10], 53.2%.

As to `CC1=C(C(=O)Nc2ccc3[nH]nc(C)c3c2)C(c2ccc(C(F)(F)F)cc2)CC(=O)N1` (stereo not given), the inhibition stood at 3.14% in experiment [1]; 2.16% in experiment [2]; 2.2% in experiment [3]; 1.96% in experiment [4]; 6.87% in experiment [5]; 2.54% in experiment [6]. Also, the inhibition stood at 6.05% in [7], 2.66% in experiment [8], 6.67% in [9] and 0.4% in experiment [10].

For `Nc1nonc1-c1nc2cnccc2n1C1CC1`, the inhibition in experiment [1] was 3.78% and -0.61%; in experiment [2] it was 3.26% and -1.06%; in experiment [3] it was 2.82% and 0.84%; in experiment [4], 1.19% and -3.89%; in [5] it was 8.14% and 3.98%; in experiment [6], 5% and 1.12%. For the same compound, the inhibition in experiment [7] was 28% and 29.5%; in experiment [8], 5.56% and 1.64%; in [9], 23.7% and 19.1%; in experiment [10], 3.57% and 1.86%.

On to `CN(c1ccc(NC(=O)NCCN2CCOCC2)cc1)c1ccnc(Nc2ccc(CS(C)(=O)=O)cc2)n1`, for which the inhibition in experiment [1] was 1.47%; in [2], 2.29%; in [3], 2.32%; in experiment [4], -0.38%; in experiment [5], 2.55%; in [6], 1.15%. Further, the inhibition in [7] was found to be 11.3%; in [8] it was 3.19%; in experiment [9], 4.7%; in [10], 0.76%.

In the case of `COc1cccc(Nc2nccc(-c3cnn4ncccc34)n2)c1`, the inhibition was 47.2% in experiment [1]; 3.61% in [2]; 38.6% in experiment [3]; 63.9% in [4]; 79.2% in experiment [5]; 72.8% in [6]. The inhibition in [7] amounted to 105%; in [8] it was 64.7%; in experiment [9], 78.6%; in experiment [10] it was 42.2%.
